T cruzi growth-1: T. cruzi intracellular proliferation inhibitors, primary screen, cell-based, beta-gal Tulahuen parasites, NIH3T3 host, luminescence; T. cruzi beta-gal in NIH3T3, GalScreen luminescence, 90 h; inhibition, % at 8.34 µM; 77,000 compounds, 5.9% hits;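 active = mean inhibition above about 93%, with at least 55% of replicates each passing it, limit read from the data, passing the limit was not always enough; inconclusive = only one of those two conditions holds; inactive = neither condition holds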
C diff HTS: C. difficile growth inhibitors, primary screen, HTS. Clostridium difficile clinical isolate growth, OD600, 24 h; hits give low values. growth activity, negative = inhibition, % at 16 µg/mL (by protocol). 86,000 compounds, 0.25% hits;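 active = mean growth activity at or below -80% and every replicate also at or below -80%; inconclusive = mean at or below -80% but some replicate above -80%; inactive = mean growth activity above -80%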
Pf Dd2 inh: P. falciparum Dd2 growth inhibitors, primary screen, SYBR Green fluorescence, single dose replicates; activity change, % at 10 µM; 72 h; hits give low values; 94,000 compounds, 2.3% hits; AID 1159554, 2015; in the data active = activity change below about -80%; inconclusive = no clear call, values can overlap the other calls
T cruzi growth-2: T. cruzi intracellular proliferation inhibitors, confirmation, cell-based, NIH3T3 host, beta-gal parasite, luminescence, cherry-pick | 5,600 compounds, 72% hits | T. cruzi beta-gal in NIH3T3, GalScreen luminescence, 90 h | shares compounds with T cruzi growth-1 | inhibition, % at 8.35 µM;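 active = mean replicate inhibition above about 95% and at least 55% of replicates individually reaching it, limit read from the data; inconclusive = only one of the two criteria is met; inactive = neither criterion is met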
T cruzi growth-3: inhibitors of intracellular T. cruzi replication, confirmation, NIH3T3 host cells, beta-gal parasites, cherry-pick, set 2; shares compounds with T cruzi growth-1; T. cruzi beta-gal in NIH3T3, GalScreen luminescence, 90 h; inhibition, % at 2.09 µM; 5,600 compounds, 21% hits; AID 651740, 2012;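 active = mean inhibition above about 95%, with at least 55% of replicates also reaching it, limit read from the data; inconclusive = meets just one of the two conditions; inactive = meets neither condition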
NIH3T3 tox: cytotoxicity in mouse NIH/3T3 fibroblasts, confirmation, cytotoxicity control for T. cruzi proliferation inhibitor project, cell-based, cherry-pick, single point | shares compounds with T cruzi growth-1 | NIH/3T3 viability, CellTiter-Glo ATP luminescence, 90 h | cytotoxicity (signal decrease), % at 8.35 µM | 5,600 compounds, 14% hits | AID 651742, 2012;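 active = mean signal decrease across replicates above about 35% based on untreated-well scatter, with enough replicates individually passing, limit read from the data; inconclusive = no rule stated though some were filed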
3T3 cytotox 2: NIH/3T3 fibroblast cytotoxicity, confirmation, cytotoxicity control, cell-based, cherry-pick, single point, set 2; shares compounds with T cruzi growth-1; NIH/3T3 viability, CellTiter-Glo ATP luminescence, 90 h; inhibition, % at 24.9 µM; 5,600 compounds, 56% hits;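 active = mean loss of cell viability signal at or above a set limit, and enough replicates individually reaching it; inconclusive = meets only the mean limit or only the replicate share; inactive = meets neither condition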
A number is an active result; – = inactive; ? = inconclusive; · = not tested or not shown; ! = a repeat was not active. Compounds with a hit are over-represented: about 6.7% of the library has one in this group of screens.

SMILES	T cruzi growth-1	C diff HTS	Pf Dd2 inh	T cruzi growth-2	T cruzi growth-3	NIH3T3 tox	3T3 cytotox 2
O=C(C[C@H]1C[C@@H]2c3cc(NC(=O)NC4CCCC4)ccc3O[C@@H]2[C@@H](CO)O1)NCc1ccc(Cl)cc1	?	–	–	103.2	–	–	–
Cc1cccc(S(=O)(=O)N2CCCCN3[C@@H](CO)[C@@H](c4ccc(C#CC5CC5)cc4)[C@@H]3C2)c1	–	–	?	·	·	·	·
O=C(C[C@H]1CC[C@H]2[C@@H](COC[C@H](O)CN2C(=O)Nc2ccc(C(F)(F)F)cc2)O1)NC1Cc2ccccc2C1	121	-90!	–	105	–	51	107
C[C@@H]1CCCCO[C@H](CN(C)S(=O)(=O)c2ccc(Cl)cc2)[C@@H](C)CN([C@@H](C)CO)C(=O)c2cc(NS(=O)(=O)c3cccs3)ccc2O1	110	–	·	113	–	–	–
CC(C)NC(=O)Nc1ccc2c(c1)C(=O)N([C@@H](C)CO)C[C@@H](C)[C@@H](CN(C)Cc1ccccc1)OCCCC[C@H](C)O2	103	–	–	–	–	–	–
COCC#Cc1ccc([C@@H]2[C@H](CO)N3C(=O)CN(C(=O)Nc4ccccc4F)C[C@@H]23)cc1	·	–	–	·	·	·	·
O=C(O)C[C@@H]1CC[C@H](NC(=O)c2ccccc2F)[C@@H](CO)O1	·	–	–	·	·	·	·
O=S(=O)(c1ccccc1F)N1CCCCN2[C@H](C1)[C@@H](c1ccc(-c3ccccc3)cc1)[C@@H]2CO	–	–	–	·	·	·	·
C[C@H](CO)N1C[C@H](C)[C@@H](CN(C)C(=O)c2cccc(F)c2)Oc2ncc(/C=C/c3ccccc3)cc2C1=O	–	–	?	·	·	·	·
COc1ccc(NC(=O)Nc2ccc3c(c2)C(=O)N([C@@H](C)CO)C[C@@H](C)[C@@H](CN(C)C(=O)CCCN(C)C)OCCCC[C@H](C)O3)cc1	–	–	–	·	·	·	·
CCN1[C@H](C(=O)Nc2ccccc2)[C@@H](CO)[C@@H]2Cn3c(ccc(-c4ccncc4)c3=O)[C@@H]21	–	–	–	·	·	·	·
Cc1noc(C)c1S(=O)(=O)Nc1ccc2c(c1)C(=O)N([C@H](C)CO)C[C@@H](C)[C@H](CN(C)C(=O)CCC(F)(F)F)OCCCC[C@@H](C)O2	–	–	–	·	·	·	·
Cc1noc(C)c1S(=O)(=O)Nc1ccc2c(c1)CC(=O)N([C@@H](C)CO)C[C@@H](C)[C@H](CN(C)S(=O)(=O)c1ccccc1)O2	–	–	–	·	·	·	·
C[C@H]1CN([C@@H](C)CO)C(=O)Cc2cc(NC(=O)Nc3ccc(C(F)(F)F)cc3)ccc2O[C@@H]1CN(C)S(=O)(=O)c1cccs1	–	–	–	·	·	·	·
C[C@@H]1CN([C@H](C)CO)C(=O)c2ccccc2-c2ccccc2CO[C@@H]1CN(C)C(=O)Nc1cccc(C(F)(F)F)c1	–	–	–	·	·	·	·
COc1ccc(NC(=O)Nc2ccc3c(c2)C(=O)N([C@H](C)CO)C[C@H](C)[C@@H](CN(C)S(=O)(=O)c2ccc(OC)cc2)OCCCC[C@@H](C)O3)cc1	–	–	–	·	·	·	·
O=C(c1ccc(F)cc1)N1CC[C@@H]2[C@H]1c1cc(-c3ccccc3F)ccc1N[C@@H]2CO	100	–	–	95	–	–	103
COc1ccc(-c2ccc3n(c2=O)C[C@H]2[C@H](CO)[C@@H](C(=O)Nc4ccccc4)N(C)[C@@H]32)cc1	·	–	–	·	·	·	·
C[C@H](CO)N1C[C@H](C)[C@@H](CN(C)Cc2ccc3c(c2)OCO3)OCCCC[C@H](C)Oc2ccc(NC(=O)Nc3cccc4ccccc34)cc2C1=O	?	·	–	103	111	–	42

Source: PubChem (Broad Institute)
